Test results reported in the supplement of paper PMC11577813, “Eurasian spruce bark beetle detects lanierone using a highly expressed specialist odorant receptor, present in several functional sensillum types” (BMC Biology, 2024).
± gives the standard deviation of the averaged measurements.

The molecules below were run on (4S)-cis-verbenol A-neuron OSN class (assay: net action potential response of A-neuron (blank-subtracted) (spikes/s (Hz)); higher = stronger excitation). Conditions: 10 µg on filter paper; neuron: A neuron (large spike amplitude).
Method: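 Single sensillum recordings from antennal olfactory sensilla of live adult Ips typographus. Each compound was 10 µg in paraffin oil on filter paper, delivered as a 0.5 s puff. Net response = spikes in the first 0.5 s of response minus the 0.5 s pre-stimulus count, doubled to give Hz, with blank response subtracted. Values are for the large-spike A-neuron class of each of seven sensillum types that co-house the lanierone B-neuron; N = 1-4 sensilla, averaged.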

How did the “net action potential response” value turn out when `C=C(C)[C@@H]1CC=C(C)CC1` [(-)-Limonene] was run?
The value was 0.667 ± 8.1.

`CCC/C=C/CO` was tested. Which “net action potential response” value did it give?
The value was 2 ± 4.

How did the “net action potential response” value turn out when `CCCCCCO` [1-Hexanol] was run?
The value was -1.33 ± 4.6.

How did the “net action potential response” value turn out when `CCc1ccc(O)c(OC)c1` [4-Ethylguaiacol] was run?
The value was 2 ± 6.

For `C[C@H]1C(=O)C[C@H]2C[C@@H]1C2(C)C` [(-)-Pinocamphone], which “net action potential response” value is on record?
The value was 2.67 ± 6.4.

`CC(C)CCO` [3-Methyl-1-butanol] was tested. Which “net action potential response” value did it give?
The value was 6 ± 7.2.

For `C=C1[C@@H]2CC[C@@H](C2)C1(C)C` (racemic) [(±)-Camphene], which “net action potential response” value is on record?
The value was 4 ± 3.5.

Which “net action potential response” value does the source give for `CC(=O)OCc1ccccc1` [Benzyl acetate] here?
Its value is 1.33 ± 8.1.

How did the “net action potential response” value turn out when `CC(C)[C@@]12CC[C@@](C)(O)[C@@H]1C2` [(+)-trans-4-Thujanol] was run?
Its value is -0.667 ± 3.1.

With `c1ccc2c(c1)CCO2` [2,3-Dihydrobenzofuran] as the molecule, how does the “net action potential response” value read?
Its value is 0 ± 2.

Which “net action potential response” value does the source give for `CCC1CCC2(CCCO2)O1` (racemic) [(±)-Chalcogran] here?
The value was 1.33 ± 5.

`C=C1CCC2CC1C2(C)C` (stereo not drawn) [(-)-β-Pinene] was tested. Which “net action potential response” value did it give?
Its value is -3 ± 4.2.

Which “net action potential response” value does the source give for `CCC/C=C\CO` here?
The value was 1.33 ± 4.2.

`COc1ccccc1` [Anisole] was tested. Which “net action potential response” value did it give?
The value was 1.33 ± 7.6.

With `COc1ccc(C)cc1` [4-Methyl anisole] as the molecule, how does the “net action potential response” value read?
The value was 4.67 ± 4.6.

`C=CCc1ccc(OC)c(OC)c1` [Eugenol methyl ether] was tested. Which “net action potential response” value did it give?
The value was -0.667 ± 8.1.

How did the “net action potential response” value turn out when `C=CC(=C)CCC=C(C)C` [Myrcene] was run?
The value was 2 ± 4.

With `CC(=O)CC/C=C(\C)CCC=C(C)C` [Geranylacetone] as the molecule, how does the “net action potential response” value read?
The value was 3.33 ± 6.1.

With `C=CC(=C)CC(O)C=C(C)C` (racemic) [(±)-Ipsdienol] as the molecule, how does the “net action potential response” value read?
Its value is -2.67 ± 2.3.

`CC(C)=CCC/C(C)=C/C=O` [Citral (E/Z mix)] was tested. Which “net action potential response” value did it give?
The value was 0 ± 3.5.

For `CC(=O)OCCc1ccccc1` [2-Phenethyl acetate], which “net action potential response” value is on record?
The value was -2 ± 4.

How did the “net action potential response” value turn out when `CC1=CCC(=C(C)C)CC1` [Terpinolene] was run?
Its value is 0 ± 3.5.

How did the “net action potential response” value turn out when `CC[C@H]1O[C@]2(C)CCC[C@H]1O2` (racemic) [(±)-exo-Brevicomin] was run?
The value was -3.33 ± 4.2.

With `CC1=CCC2C(C1)C2(C)C` (single isomer, unassigned; (+)) [(+)-3-Carene] as the molecule, how does the “net action potential response” value read?
Its value is 3.33 ± 7.

For `CC1=C[C@@H](O)[C@H]2C[C@@H]1C2(C)C` [(-)-trans-Verbenol], which “net action potential response” value is on record?
The value was 52.7 ± 13.

`CCC/C=C/C=O` [(E)-hex-2-enal] was tested. Which “net action potential response” value did it give?
The value was 4 ± 10.

Which “net action potential response” value does the source give for `C=Cc1ccc(OC)cc1` [4-Vinyl anisole] here?
Its value is 0.667 ± 5.

How did the “net action potential response” value turn out when `CCCCCC(O)CC` (racemic) [(±)-3-Octanol] was run?
The value was -6.67 ± 1.1.

With `CC1=CCC(C(C)C)=CC1` [γ-Terpinene] as the molecule, how does the “net action potential response” value read?
The value was -5.33 ± 4.2.

How did the “net action potential response” value turn out when `CC1=CC(C)(C)C=C(O)C1=O` [Lanierone] was run?
Its value is 1.33 ± 5.8.

Which “net action potential response” value does the source give for `C[C@]12CCC[C@](C)(OC1)O2` (racemic) [(±)-Frontalin] here?
The value was -2 ± 4.

`CC(=O)OCCC(C)C` [3-Methylbutyl acetate] was tested. Which “net action potential response” value did it give?
Its value is -4 ± 4.

How did the “net action potential response” value turn out when `CC1=CCC2CC1C2(C)C` (stereo not drawn) [(+)-α-Pinene] was run?
The value was -2 ± 7.2.

`COc1ccc(C)cc1OC` [3,4-Dimethoxytoluene] was tested. Which “net action potential response” value did it give?
The value was -2.67 ± 2.3.

For `CC/C=C/CCO`, which “net action potential response” value is on record?
Its value is 2.67 ± 7.

Which “net action potential response” value does the source give for `C=C1CCC2(C(C)C)CC12` (racemic) [(±)-Sabinene] here?
The value was -4 ± 7.2.

Which “net action potential response” value does the source give for `CC/C=C\CCO` here?
Its value is -0.667 ± 3.1.

Which “net action potential response” value does the source give for `OCCc1ccccc1` [2-Phenylethanol] here?
Its value is -2 ± 6.9.

Which “net action potential response” value does the source give for `C=Cc1ccccc1` [Styrene] here?
The value was 1.33 ± 9.

With `CC12CCC(CC1)C(C)(C)O2` [1,8-Cineole] as the molecule, how does the “net action potential response” value read?
Its value is 1.33 ± 4.2.
